Assay outcomes: PubChem BioAssay, The Scripps Research Institute Molecular Screening Center
FBW7 act – FBW7 E3 ligase activators, primary screen, biochemical, AlphaScreen, human. AlphaScreen FBW7–phospho-cyclin E peptide binding, activator screen. F-box/WD repeat-containing protein 7 (Homo sapiens), Q969H0. AID 1259310, 2017. normalized activity (activation), % at 26.1 µM. actives 0.13% (n = 650,000); in the data active = normalized activity above about 1.9%;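 note: purified mutant Fbw7 with reduced substrate affinity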
TEAD-YAP inh – TEAD-YAP interaction inhibition, primary screen, TEAD-YAP interaction inhibitor project, luminescence, HEK-TIYL cells. TEAD-Gal4/YAP UAS-luciferase luminescence. inhibition, % at 9.12 µM. actives 1.4% (n = 640,000); in the data active = inhibition above about 32%;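 note: 0% = median of test compound wells and 100% = reference inhibitor wells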
GPR151 ag – activators of human GPR151, primary screen, cell-based, PathHunter beta-arrestin, luminescence. activation, % at 11.2 µM. actives 1% (n = 650,000). G-protein coupled receptor 151 (Homo sapiens), Q8TDV0. PathHunter beta-arrestin GPR151 cells; in the data active = activation above about 4.9%;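 note: 0% = median of compound wells and 100% = cells with positive control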
Target sequence (Q8TDV0 whole entry, looked up): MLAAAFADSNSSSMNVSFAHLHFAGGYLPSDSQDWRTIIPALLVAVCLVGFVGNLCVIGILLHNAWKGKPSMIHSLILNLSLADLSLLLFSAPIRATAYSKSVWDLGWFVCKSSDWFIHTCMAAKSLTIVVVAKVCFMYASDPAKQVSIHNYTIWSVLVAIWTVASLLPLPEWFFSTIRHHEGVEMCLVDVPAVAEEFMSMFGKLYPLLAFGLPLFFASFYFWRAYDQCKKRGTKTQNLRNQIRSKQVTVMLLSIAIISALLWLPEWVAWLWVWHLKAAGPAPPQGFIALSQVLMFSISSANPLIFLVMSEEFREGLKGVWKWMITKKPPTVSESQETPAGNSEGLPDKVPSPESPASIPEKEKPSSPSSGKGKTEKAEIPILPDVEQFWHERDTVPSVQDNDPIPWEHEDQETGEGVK
MITF inh – MITF inhibitors, primary screen, biochemical, AlphaScreen, human | Microphthalmia-associated transcription factor (Homo sapiens), O75030 | AlphaScreen MITF homodimerization, bead proximity signal | inhibition, % at 2.6 µM | actives 0.91% (n = 650,000) | AID 1259374, 2018; in the data active = inhibition above about 50%;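 note: 0% = vehicle wells with protein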
MITF inh conf – MITF inhibitors, retest of hits, confirmation, biochemical, AlphaScreen, triplicate; actives 16% (n = 4,700); inhibition, % at 2.6 µM; shares compounds with MITF inh; AlphaScreen MITF homodimerization, biotin/His-MITF beads;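 active = inhibition above a cutoff derived from the DMSO control wells, cut at about 28% in these data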;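 note: 0% = MITF dimer wells with DMSO only; inhibitors lower the bead chemiluminescence by keeping MITF from dimerizing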
AlphaScreen intf2 – AlphaScreen optical interference compounds, counter-screen for MITF inhibitor project, biochemical, triplicate; actives 7.6% (n = 4,700); LysRS AlphaScreen counterscreen, signal interference; inhibition, % at 2.6 µM; shares compounds with MITF inh;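 active = inhibition above a cutoff derived from the DMSO control wells, cut at about 30% in these data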
* marks the source's active call; other numbers are inactive results. Compounds with a hit are over-represented: about 3.5% of the library has one in this group of screens.

Results for Cn1nc2c(c1NC(=O)C1CCCN(S(=O)(=O)c3ccc(Cl)s3)C1)CCC2 (stereo not drawn) ?
FBW7 act: 0.0; TEAD-YAP inh: 33.4*; GPR151 ag: 0.5; MITF inh: 2.2

Results for COc1ccc(OC)c(CN2CCN(Cc3ccccc3C)CC2)c1 ?
FBW7 act: 0.2; TEAD-YAP inh: -3.5; GPR151 ag: -1.6; MITF inh: 51.5*; MITF inh conf: 6.0; AlphaScreen intf2: 7.7

How did CN(C(=S)NC(=O)C1(C)CC1(Cl)Cl)c1ccccc1 (stereo not drawn) do in these assays?
FBW7 act: 0.0; TEAD-YAP inh: -3.0; GPR151 ag: -0.6; MITF inh: 50.6*; MITF inh conf: -1.0; AlphaScreen intf2: 17.6

How did O=C(C1CCCN(Cc2ccncc2)C1)N1CCc2ccccc2C1 (stereo not drawn) do in these assays?
FBW7 act: 0.0; TEAD-YAP inh: 6.0; GPR151 ag: 0.2; MITF inh: 89.9*; MITF inh conf: -12.0; AlphaScreen intf2: -16.4

Results for Cc1cccnc1NC(=O)CCC(=O)OCC(=O)NCc1ccco1 ?
FBW7 act: 0.0; TEAD-YAP inh: 8.2; GPR151 ag: -5.3; MITF inh: 6.4

How did CCN(CC)c1ccc(/C=N/NC(=O)Cn2cncn2)cc1 do in these assays?
FBW7 act: -0.1; TEAD-YAP inh: 7.4; GPR151 ag: -1.7; MITF inh: 17.0

Results for COc1cc(OC)cc(C(=O)N2CCN(Cc3ccccc3Cl)CC2)c1 ?
FBW7 act: -0.4; TEAD-YAP inh: -12.3; GPR151 ag: -0.1; MITF inh: 60.1*; MITF inh conf: -2.1; AlphaScreen intf2: 2.0

What do the screens show for `COc1ccc(CNCc2ccccc2)cc1OC`?
FBW7 act: -0.3; TEAD-YAP inh: 2.4; GPR151 ag: 0.9; MITF inh: -9.0

How did CCCOc1ccc(C2Oc3ccc(Br)cc3C3CC(c4ccc(Cl)cc4)=NN32)cc1 (stereo not drawn) do in these assays?
FBW7 act: -0.1; TEAD-YAP inh: -28.5; GPR151 ag: -1.6; MITF inh: 74.4*; MITF inh conf: 5.3; AlphaScreen intf2: 15.1

What do the screens show for `CCn1c2ccccc2c2cc(CN3CCN(Cc4cc(OC)c(OC)cc4[N+](=O)[O-])CC3)ccc21`?
FBW7 act: -0.2; TEAD-YAP inh: 4.6; GPR151 ag: 0.7; MITF inh: 81.7*; MITF inh conf: 3.5; AlphaScreen intf2: 21.1

What do the screens show for `Cc1c(C(=O)O)sc2ncn(CC(=O)Nc3ccc(C(C)C)cc3)c(=O)c12`?
FBW7 act: -0.2; TEAD-YAP inh: 5.5; GPR151 ag: 0.3; MITF inh: 6.6

How did C=CCN(CC=C)CCOc1ccc(C(=O)OC)cc1 do in these assays?
FBW7 act: 0.4; TEAD-YAP inh: -7.5; GPR151 ag: -2.6; MITF inh: 50.6*; MITF inh conf: -10.0; AlphaScreen intf2: -7.4

Results for COc1cccc(C2C(C(=O)OC3CCCC3)=C(C)NC3=C2C(=O)CC(c2ccccc2)C3)c1OC (stereo not drawn) ?
FBW7 act: -0.1; TEAD-YAP inh: 3.7; GPR151 ag: -1.4; MITF inh: -18.8

What do the screens show for `O=C1NC(=S)N/C1=C/c1ccc(-c2ccc(Cl)c([N+](=O)[O-])c2)o1`?
FBW7 act: 0.8; TEAD-YAP inh: -4.2; GPR151 ag: 0.2; MITF inh: 13.8

How did CCOc1ccccc1N1C(=O)NC(=O)/C(=C/c2ccco2)C1=O do in these assays?
FBW7 act: -0.5; TEAD-YAP inh: -3.5; GPR151 ag: 1.1; MITF inh: 38.5

What do the screens show for `COC(=O)c1ccc(OC(=O)C23CCC(C)(C(=O)C2)C3(C)C)cc1` (stereo not drawn)?
FBW7 act: 0.3; TEAD-YAP inh: 7.7; GPR151 ag: 1.9; MITF inh: 24.2

Results for CCN1C(=O)NC(c2cc(Br)ccc2OC)C(C(=O)OC)=C1C (stereo not drawn) ?
FBW7 act: -0.1; TEAD-YAP inh: 3.7; GPR151 ag: 3.7; MITF inh: 59.2*; MITF inh conf: 2.1; AlphaScreen intf2: 8.4

How did Cc1ccc(C(O)(C(=O)Nc2ccccn2)c2ccc(C)cc2)cc1 do in these assays?
FBW7 act: 0.0; TEAD-YAP inh: -7.0; GPR151 ag: -1.1; MITF inh: -7.9

What do the screens show for `CS(=O)(=O)c1ccc(CC2(c3ccccc3)C(=O)Nc3cc(F)ccc32)cc1` (stereo not drawn)?
FBW7 act: 0.0; TEAD-YAP inh: 3.9; GPR151 ag: -0.5; MITF inh: -15.7

Results for Oc1ccc(-c2ncccn2)cc1CN1CCN(c2ccccc2F)CC1 ?
FBW7 act: 0.1; TEAD-YAP inh: 1.2; GPR151 ag: 0.6; MITF inh: 7.1

How did COc1ccccc1N1C(=O)CC(S/C(N)=N/N=C(\C)c2ccc(O)cc2)C1=O (stereo not drawn) do in these assays?
FBW7 act: 0.2; TEAD-YAP inh: -6.6; GPR151 ag: 0.5; MITF inh: 81.6*

How did CCc1cc(NCc2ccco2)n2nc3nc(C)cc(C)c3c2n1 do in these assays?
FBW7 act: 251.6*; TEAD-YAP inh: 11.8; GPR151 ag: -0.4; MITF inh: -361.4

Results for CC(C)OCCCNC(=O)C1CC(Cc2ccc(F)cc2)=NO1 (stereo not drawn) ?
FBW7 act: -0.2; TEAD-YAP inh: -12.2; GPR151 ag: 1.5; MITF inh: 53.0*; MITF inh conf: 23.5; AlphaScreen intf2: 11.8

How did COc1ccccc1-n1c(CNC(=O)c2cccs2)nnc1SCC(=O)Nc1cccc(C)c1 do in these assays?
FBW7 act: 0.2; TEAD-YAP inh: 5.9; GPR151 ag: -0.8; MITF inh: 13.1

Results for O=C(NCC1CCN(CC2CCCCC2)CC1)c1cnccn1 ?
FBW7 act: -0.1; TEAD-YAP inh: -6.2; GPR151 ag: -1.0; MITF inh: -3.5

What do the screens show for `CC1=CC(C)(C)N(C(=O)CNCCN2CCOCC2)c2cc(C)ccc21`?
FBW7 act: 0.2; TEAD-YAP inh: 5.0; GPR151 ag: -0.2; MITF inh: 58.8*; MITF inh conf: 8.9; AlphaScreen intf2: 23.2

What do the screens show for `O=C(/C=C/c1cccs1)Nc1ccc(I)cc1`?
FBW7 act: 0.6; TEAD-YAP inh: -95.6; GPR151 ag: 1.9; MITF inh: 6.3

What do the screens show for `CCN1CCN(CCCOc2ccc([N+](=O)[O-])cc2)CC1`?
FBW7 act: -0.2; TEAD-YAP inh: 12.8; GPR151 ag: 0.2; MITF inh: 66.2*; MITF inh conf: 7.5; AlphaScreen intf2: 16.4

What do the screens show for `CCCS(=O)(=O)N1CCCc2ccc(NS(=O)(=O)c3cc(F)ccc3F)cc21`?
FBW7 act: 0.0; TEAD-YAP inh: 7.3; GPR151 ag: -0.9; MITF inh: 6.8

How did Cc1cc(C(F)(F)F)nn1CC(=O)Nc1sc2c(c1C(N)=O)CCC(C(C)(C)C)C2 (stereo not drawn) do in these assays?
FBW7 act: 1.6; TEAD-YAP inh: 11.2; GPR151 ag: -0.7; MITF inh: 11.8
